# Screens (PubChem BioAssay)
# Rows were chosen to be rich in hits. Some 1.5% of all compounds tested hit in one or more screens of this group.
# IL-2 act – qHTS of IL-2 Activators; IL-2 activation reporter assay, cell-based qHTS; stimulated with anti-CD3/CD4/CD28 beads; in transgenic mouse T cells; activation, % (series mostly up to about 46 µM); actives 0.065% (n = 360,000); AID 652025, 2013; in the data active = activation above about 50%; inconclusive = mostly about 30% to 49%; note: 0% is about no effect
#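 Unstimulated transgenic mouse T cells preincubated 60 min with compound, then stimulated with anti-CD3/anti-CD4-coated beads plus anti-CD28 for 18 h at 37 degrees C. IL-2 response read as EGFP and DsRed fluorescence by plate cytometry.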
# BRCA1 expr up – qHTS Assay to Identify Small Molecule Activators of BRCA1 Expression; actives 1.1% (n = 380,000); MCF7-BRCA1-FFLuc reporter, luminescence, 48 h; response scale: scaled: vehicle 0%, 10 µM genistein 100%; AID 624202, 2012; Potency, µM (series often up to 46.1 µM), without a hit: at the highest dose activation, most hits filed as activators; note: potency is the fitted concentration of half-maximal effect; nearly all actives have a fitted effect of over 80% in size
#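 48 h compound treatment of MCF7-BRCA1-FFLuc cells (phenol-red free MEM, 37 °C), then 15 min with luciferase substrate and luminescence imaging.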
# IDH1 R132H inh – qHTS for Inhibitors of mutant isocitrate dehydrogenase 1 (IDH1): qHTS; IDH1-R132H enzyme, NADPH consumption, diaphorase/resazurin fluorescence; Potency, µM (highest dose often 76.6 µM), without a hit: at the top dose activity change, negative = inhibition, actives largely listed as inhibitors; actives 0.093% (n = 390,000); note: potency is the fitted concentration of half-maximal effect; % is set by controls: 0 for no effect and ±100 for the full control effect; nearly all actives have a fitted effect of over 65% in size
# Target sequence (O75874 whole entry R132H, stated change not applied): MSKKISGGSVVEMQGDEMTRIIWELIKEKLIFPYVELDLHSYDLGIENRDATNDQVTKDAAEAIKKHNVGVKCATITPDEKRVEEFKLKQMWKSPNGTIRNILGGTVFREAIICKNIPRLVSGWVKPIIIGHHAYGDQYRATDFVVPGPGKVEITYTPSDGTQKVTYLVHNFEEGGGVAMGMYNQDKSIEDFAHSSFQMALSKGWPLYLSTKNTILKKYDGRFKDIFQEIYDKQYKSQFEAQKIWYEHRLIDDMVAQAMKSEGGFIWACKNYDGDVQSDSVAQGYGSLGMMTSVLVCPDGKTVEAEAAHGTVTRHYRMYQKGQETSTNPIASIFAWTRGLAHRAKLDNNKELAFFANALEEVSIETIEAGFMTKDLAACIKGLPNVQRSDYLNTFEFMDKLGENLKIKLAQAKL
#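 IDH1-R132H (0.5 ug/mL) preincubated 30 min with compound, then NADPH (0.016 mM) and alpha-KG (2 mM) added; 80 min at RT, pH 7.5. Remaining NADPH coupled via diaphorase/resazurin to fluorescence (540/590 nm); concentration-response curves normalized to no-enzyme control.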
# gsp antag – qHTS for Antagonists of gsp, the Etiologic Mutation Responsible for Fibrous Dysplasia/McCune-Albright Syndrome: qHTS | gsp-mutant cells, cAMP HTRF, 30 min | Potency, µM (top dose mostly 76.9 µM), without a hit: at the top dose activity change, negative = inhibition, most hits filed as inhibitors | AID 624288, 2012 | actives 0.4% (n = 340,000); calls by dose curve; cell line not stated here;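 note: intracellular cAMP measured with PDE inhibitor Ro 20-1724 present during compound exposure; potency is the fitted concentration of half-maximal effect; % is set by controls: 0 for no effect and ±100 for the full control effect; nearly all actives have a fitted effect of over 65% in size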
#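 G418-selected cells were plated in DMEM/10% FBS for 16-24 h at 37C, then treated with compounds plus the PDE inhibitor […] (300 uM solution added) for 30 min at 37C. Intracellular cAMP was measured by HTRF after 30 min lysis at room temperature.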
# gsp ag – qHTS for Agonist of gsp, the Etiologic Mutation Responsible for Fibrous Dysplasia/McCune-Albright Syndrome: qHTS | gsp mutant cells, cAMP HTRF, 30 min | Potency, µM (titrated, usually from 76.9 µM), for the others: at the highest dose activation (cAMP increase), most hits filed as activators | actives 0.13% (n = 340,000) | AID 624287, 2012; active = well fitted activation curve with a large enough effect; inconclusive = small, poorly fitted or top-dose-only effect, or another doubt; inactive = no such curve, though single readings can be large or run the other way; cell line not stated here;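 note: phosphodiesterase inhibitor Ro 20-1724 added with compounds to block cAMP breakdown; potency is the fitted concentration of half-maximal effect; nearly all actives have a fitted effect of over 60% in size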
#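 Cells in DMEM/10% FBS with G418 were pretreated with compounds in DMSO plus […] (300 uM stock) for 30 min at 37C. cAMP was measured by HTRF (cAMP-d2 plus anti-cAMP antibody-K) after 30 min at room temperature.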
# * hit, by the source's call; u = inconclusive; x = no result given; [ ] = dose if it differs, or a comment. Unless noted, calls come from the whole dose curve; as a rule, active = well fitted curve in the direction sought with a large enough effect; inconclusive = small, poorly fitted or top-dose-only effect, or another doubt; inactive = no such curve, though single readings can be large; an effect the other way counts as inactive or inconclusive.
SMILES,IL-2 act,BRCA1 expr up,IDH1 R132H inh,gsp antag,gsp ag
CC(=O)Nc1ccc(C2=NNC(=Nc3ccc(S(=O)(=O)N4CCOCC4)cc3)SC2)cc1,0,3%,13µM*,-11%,12%[15.4 µM]
CN(C)/C=N/c1ncc(C(=O)c2ccccc2)s1,-4,5.6µM*,0%,10%,13%
COc1ccc(-c2noc(-c3ccoc3C)n2)cc1,0,11µM*,2%,-4%,-21%
CC1(C(=O)Nc2cccc(C(F)(F)F)c2)Cc2c(-c3ccc4c(c3)OCO4)ccnc2O1 (configuration not stated),0,-49%,x,x,x
COc1cccc(C(=O)N2CCCc3ccccc32)c1,-2,4%,4%,-18%,u
CN(C(=O)CCc1nc2ccccc2c(=O)[nH]1)C1CCS(=O)(=O)C1 (configuration not stated),0,-1%,-7%,15%,23%
CC1=C/C(=N\OS(=O)(=O)c2ccccc2)C(C)=CC1=O,-3,-96%,23%,28µM*,-29%
COc1ccc(NC(=S)N2CCC(c3ccccc3)C2)cc1 (configuration not stated),0,2.8µM*,-1%,10%,-9%
COc1ccc(-c2csc(NC(=O)[C@H](C)N3C(=O)C4CC=CCC4C3=O)n2)cc1OC (some centres not stated),-5,-20%,1%,0%,2%
COc1cc2cncnc2cc1OCCCCC(N)=O,x,12%,x,x,x
Cc1occc1C(=O)N/N=C/c1ccc(OCc2ccccc2)cc1,-1,6.3µM*,-5%,-9%,7%
O=[N+]([O-])c1ccc(N=Nc2c(Cl)cc(O)cc2Cl)cc1,-2,-69%,-3%,16µM*,-26%
COC(=O)c1c(NC(=O)Cc2cccs2)sc(C(=O)NC2CCCCC2)c1C,1,3.2µM*,0%,5%,u
Cc1ccccc1N(C(=O)c1snc(C(N)=O)c1N)C(C(=O)NCc1ccccc1)c1ccc(O)cc1 (configuration not stated),-5,-98%,-9%,11%,-31%[15.4 µM]
CC(C)NC(=O)/C(C#N)=C/c1ccc(N(C)C)o1,0,63%,4%,35µM*,-1%[15.4 µM]
O=C1NC[C@H](CCCCN2CCN(CCc3ccc(O)cc3)C(=O)C2=O)N(CCC2CCCCC2)C1=O,0,0%,x,x,x
COc1ccc(-c2csc3ncnc(Nc4cc(OC)cc(OC)c4)c23)cc1,x,x,11%,x,x
O=C(Nc1ccc(N2CCN(c3ncccc3C(F)(F)F)CC2)nc1)c1cccs1,-7,-85%,2%,50µM*,3%[15.4 µM]
COc1cccc2cc(CC(=O)c3ccc(C)cc3C)c(=O)oc12,-4,11µM*,-1%,u,-17%
O=C(NC1CCCc2ccccc21)c1cnn2c1NC(=C1CC1)C=C2C(F)F (configuration not stated),x,-29%,x,x,x
Cc1cccc(NC(=O)c2cc(-c3cc(C)c(C)cc3O)n[nH]2)c1,-2,u,3%,10%,8%[15.4 µM]
COc1ccc(OC)c(NC(=O)c2cccc(N3C(=O)C4C5CCC(C5)C4C3=O)c2)c1 (configuration not stated),-5,-32%,14%,u,-40%
CCOc1ccc(OCCOc2ccc(/C=C/C(=O)O)cc2OCC)cc1,-1,-1%,3%,20µM*,25%[15.4 µM]
CN(c1ccc(/C=C/c2ccccc2)cc1)P1(=O)NCCCO1 (configuration not stated),x,62%,x,x,x
O=C(Cn1cnc2c(oc3ccccc32)c1=O)c1ccccc1,-3,7.1µM*,2%,1%,-6%
SMILES,IL-2 act,BRCA1 expr up,IDH1 R132H inh,gsp antag,gsp ag
Cc1cc(NC(=O)CC2CCCC2)ccc1Br,1,8.9µM*,1%,-3%,u
CCN(CC)CCCNC(=O)C1CCC(CNS(=O)(=O)c2ccc(Cl)cc2)CC1 (configuration not stated),0,3%,-5%,7%,20%
CCSc1nnc(NC(=O)c2ccc3nc[nH]c3c2)s1,-1,3.2µM*,5%,-7%,-4%[15.4 µM]
Cc1cc(NC(=O)c2cc(C)on2)no1,-2,19%,1%,-1%,3%
O=C1CCN(Cc2ccccc2)CCN1CCSc1ccccc1,-2,8.9µM*,-1%,3%,-1%
COc1cc(NC(=O)C(C)Oc2ccccc2)ccc1NC(=O)COc1ccccc1 (configuration not stated),-3,-27%,2%,40µM*,-24%
Cc1ccc(CSc2nnc(-c3ccco3)o2)cc1,-1,5µM*,1%,-2%,7%[15.4 µM]
CCOc1ccc(/C=C/C(=O)Nc2ccc(OC)cc2[N+](=O)[O-])cc1,114*,5%,3%,11%,17%
O=C(Nc1ccc(N2CCCC2)c(Cl)c1)c1ccccc1F,-2,3.2µM*,8%,x,-149%
S=C(NCCCc1cnc[nH]1)NCCCN(CCc1ccc(Cl)cc1)c1ccc(Br)cn1,x,-66%,x,x,x
COc1ccc(-c2cn3c(n2)sc2cc(C(=O)NCCc4ccc(OC)cc4OC)ccc23)cc1,x,x,-3%,x,x
O=C1CC(c2ccc(Br)cc2)c2c(ccc3ccccc23)N1 (configuration not stated),x,x,-31%,x,x
Cc1sc2ncnc(N3CCC(C(=O)N(C)CC(=O)Nc4ccccc4Br)CC3)c2c1C,-4,-45%,1%,35µM*,-107%
Fc1ccc2nc(N3CCCC3)sc2c1,2,u,1%,11%,-10%[15.4 µM]
C=CCn1c(SCC(=O)NCc2ccco2)nnc1-c1cccc(N(C)C)c1,x,4%,x,x,x
CC(NS(=O)(=O)c1ccc2[nH]c(=O)[nH]c2c1)c1ccc(F)cc1 (configuration not stated),-3,1%,14%,x,-9%
CC(C)Cn1c(N)c(C(=O)COC(=O)c2cccc(Cl)c2)c(=O)n(C)c1=O,-1,-2%,6%,50µM*,4%[15.4 µM]
CCCSC1=NC2(CCN(C(=O)NC3CCCCC3)CC2)N=C1c1ccc(C)cc1,x,x,-4%,x,x
O=C(Nc1ccc(-c2cnco2)cc1)c1ccc(F)cc1F,0,5µM*,6%,3%,-1%[15.4 µM]
O=[N+]([O-])c1ccc(/C=C2\C=C(C(O)c3ccc([N+](=O)[O-])cc3)c3ccccc32)cc1 (configuration not stated),x,-68%,x,x,x
CCc1nnc(NC(=O)c2cccc(NC(=O)C(C)C)c2)s1,-2,11µM*,6%,-15%,8%
Cc1ccc(C(=O)c2ccc([N+](=O)[O-])cc2)cc1,0,14%,1%,-8%,-6%
CCCn1cnc2cc(NCc3ccc(Br)cc3)ccc21,4,46%,-1%,-8%,-12%[15.4 µM]
Cc1ccccc1C(=O)Nc1ccc(C(=O)OCc2cc(=O)n3nc(C(C)C)sc3n2)cc1,x,x,-6%,x,x
O=C1/C(=C/c2cccnc2)CC/C1=C\c1cccnc1,0,-5%,-6%,-12%,-10%[15.4 µM]
